{"source": "PubChem BioAssay (NCI)", "note": "Where “and” joins values, the source holds several entries; their conditions need not be identical. Equal entries are not always repeated. The panel holds about 83,000 compounds, 20% with a hit somewhere; the sample as a whole holds those more often.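 Values shown are percent growth following 48 h exposure of cells in 96-well plates to a single concentration of compound; below 10 was considered active.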 Unmarked numbers belong to inactive results. Calls of active or inactive are those of the source.", "data": [{"system": "HCT-15 colon", "experiment": "NCI-60 one-dose screen, 48 h (100 = growth as untreated, 0 = no growth, -100 = all killed)", "conditions": "10 µM unless noted", "values": [{"smiles": "C=CC(=O)N1CCN(c2ccc3nc4c(nc3c2C(F)(F)F)C(=O)c2ncccc2C4=O)CC1", "growth": "1.18% (active)"}, {"smiles": "O=C(N/N=C/c1ccc(-c2cccc([N+](=O)[O-])c2)s1)c1[nH]c2ccc(Br)cc2c1-c1ccccc1", "growth": "84.9%"}, {"smiles": "CCCCNc1ccc2c3c(cccc13)C(=O)N(NCC(O)COc1ccc3c(C)cc(=O)oc3c1)C2=O", "note": "(stereo unspecified)", "growth": "77.3%"}, {"smiles": "CC(=O)Nc1cccc(-n2c(COc3ccc(Br)cc3)nc3ccccc32)c1", "growth": "88.7% and 107%"}, {"smiles": "CC(=O)c1c2c(c3ccc4c5ccccc5ccc4n13)C(=O)c1ccccc1C2=O", "growth": "81.6%"}, {"smiles": "CC1=NN(C2=NC(=O)C(CC(=O)Nc3ccccc3C(F)(F)F)S2)C(c2ccc(N(C)C)cc2)C1", "note": "(stereo unspecified)", "growth": "17.1%"}, {"smiles": "Cc1ccc(C2CC(c3ccc(NC(=O)Nc4ccccc4)cc3)=NN2c2ccc(S(C)(=O)=O)cc2)cc1", "note": "(stereo unspecified)", "growth": "-84.4% (active)"}, {"smiles": "O=C(CSc1nc2sc3c(c2c(=O)n1-c1ccc(Cl)cc1)CCCC3)N/N=C/C=C/c1ccccc1", "growth": "-57.6% (active)"}, {"smiles": "O=C(COc1ccc(/C=C2/C(=O)Nc3ccc(Cl)cc32)cc1)Nc1ccc(Br)cc1", "growth": "-23% (active)"}, {"smiles": "CC(C)(C)OC(=O)N1CCC2(CC1)Oc1ccccc1[C@H]1CC(c3ccc(Br)cc3)=NN12", "growth": "59.1%"}, {"smiles": "N#Cc1c(-c2ccc(F)cc2)nc(SCc2ccc(F)cc2)nc1N1CCNCC1", "growth": "-42.8% (active)"}, {"smiles": "Cc1ccc(/C=C/C(=O)c2ccc(S(=O)(=O)NCCNc3nc(N(C)C)nc(N4CCOCC4)n3)cc2)cc1", "growth": "46.1%"}, {"smiles": "ClC(Cn1ncc2c(Nc3cccc(Br)c3)nc(SCCN3CCOCC3)nc21)c1ccc(Br)cc1", "note": "(stereo unspecified)", "growth": "-76.9% (active)"}, {"smiles": "COc1ccc(N=Nc2c(N)nn3c(N)c(C#N)c(-c4ccccc4)nc23)cc1", "growth": "70.8%"}, {"smiles": "Cc1cccc(-c2ccccc2Oc2ccc3nnc(Cl)n3n2)c1", "growth": "99.6%"}, {"smiles": "CCN1CCN(Cc2ccc(C(=O)Nc3cccc(Nc4ccc5c(OC)cccc5n4)c3)cc2C(F)(F)F)CC1", "growth": "-83.3% (active)"}, {"smiles": "N#CCc1nnc(NC(=O)c2ccc(-n3c(=O)[nH]c4ccccc4c3=O)cc2)s1", "growth": "97.1%"}, {"smiles": "COc1cc(NC(=O)CSc2nnc(-c3ccc(-c4nc5ccc(Cl)cc5[nH]4)cc3)o2)cc(OC)c1OC", "growth": "25.6%"}, {"smiles": "c1n[nH]cc1-c1nc2ccc3cn[nH]c3c2c2c1CCCC2", "growth": "96.2%"}, {"smiles": "Cc1ccccc1NC(=O)c1cccc(NC(=O)CCl)c1", "growth": "43.5%"}, {"smiles": "COc1ccc(-c2cc(-c3cc(OC)c(OC)c(OC)c3)[nH]c(=O)c2C#N)cc1", "growth": "81%"}, {"smiles": "O=C(CSc1nc2c(c(=O)[nH]1)CCCC2)Nc1ccccc1C(=O)O", "growth": "98.3%"}, {"smiles": "N/C(=N\\c1nc2ccccc2s1)NC(=O)Nc1ccccc1[N+](=O)[O-]", "growth": "5.8% (active)"}, {"smiles": "FC(F)(F)c1cc2c(Cl)ncnc2n1CCN1CCOCC1", "growth": "2.39% (active)"}, {"smiles": "O=C(NNC(=O)c1ccc(OCc2nc3ccc(Cl)cc3[nH]2)cc1)Nc1ccc(Cl)c(Cl)c1", "growth": "98.9%"}, {"smiles": "Clc1ccc(-c2nc3c4c(-c5ccccc5)c(-c5ccccc5)n(Cc5ccccc5)c4ncn3n2)cc1", "growth": "13.6%"}, {"smiles": "COc1c(B(O)O)cc(F)cc1-c1nc2c(F)cc3[nH]ncc3c2c2c1CCCC2", "growth": "4.25% (active)"}, {"smiles": "C/C(=N\\Nc1ccc(C(=O)O)cc1)c1cnn(-c2cc(=O)[nH]c3ccc(C)cc23)c1C", "growth": "97.4%"}, {"smiles": "O=C1Nc2cc(-c3ccc(NS(=O)(=O)c4ccc([N+](=O)[O-])cc4)cc3)ccc2/C1=C/c1ccc[nH]1", "growth": "11%"}, {"smiles": "COc1ccc(NC(=O)CSc2nnc(-c3ccc(-c4nc5ccc(Cl)cc5[nH]4)cc3)o2)cc1", "growth": "41.9%"}, {"smiles": "COc1ccc2[nH]c(O)c(N=Nc3nc(-c4ccc(C#N)cc4)cs3)c2c1", "growth": "68%"}, {"smiles": "COc1ccc(-c2nc3ccc(-c4nnc(SCC(=O)Nc5ccc(/C(C)=N\\O)cc5)o4)cc3[nH]2)cc1", "growth": "93.4%"}, {"smiles": "CCCCCCCCCCCCCCCCCC(=O)Nc1ccc(OC)cc1", "growth": "99.1%"}, {"smiles": "CCN1C(=O)N(CC)C2NNC(Sc3c(C(=O)O)c4ccccc4n(CCC(C)C)c3=O)=NC21", "note": "(stereo unspecified)", "growth": "2.84% (active)"}, {"smiles": "COc1ccc(/C=C/c2nc3ccccc3n3c(-c4cccc([N+](=O)[O-])c4)nnc23)cc1", "growth": "-80.7% (active)"}, {"smiles": "COc1ccc(NC(=O)N/N=C/c2c[nH]c3ccccc23)cc1", "growth": "26.2%"}, {"smiles": "CCC(=O)c1cc(C(=O)OC)c2ccc3c4ccccc4ccc3n12", "growth": "91.4%"}, {"smiles": "Cc1oc(-c2ccccc2)nc1CN[C@@H]1C[C@@H]2C[C@H]([C@H]1C)C2(C)C", "growth": "18.8%"}]}, {"system": "HT29 colon", "experiment": "NCI-60 one-dose screen, 48 h (100 = growth as untreated, 0 = no growth, -100 = all killed)", "conditions": "10 µM unless noted", "values": [{"smiles": "C=CC(=O)N1CCN(c2ccc3nc4c(nc3c2C(F)(F)F)C(=O)c2ncccc2C4=O)CC1", "growth": "11.8%"}, {"smiles": "O=C(N/N=C/c1ccc(-c2cccc([N+](=O)[O-])c2)s1)c1[nH]c2ccc(Br)cc2c1-c1ccccc1", "growth": "109%"}, {"smiles": "CCCCNc1ccc2c3c(cccc13)C(=O)N(NCC(O)COc1ccc3c(C)cc(=O)oc3c1)C2=O", "note": "(stereo unspecified)", "growth": "100%"}, {"smiles": "CC(=O)Nc1cccc(-n2c(COc3ccc(Br)cc3)nc3ccccc32)c1", "growth": "123% and 115%"}, {"smiles": "CC(=O)c1c2c(c3ccc4c5ccccc5ccc4n13)C(=O)c1ccccc1C2=O", "growth": "107%"}, {"smiles": "CC1=NN(C2=NC(=O)C(CC(=O)Nc3ccccc3C(F)(F)F)S2)C(c2ccc(N(C)C)cc2)C1", "note": "(stereo unspecified)", "growth": "40.8%"}, {"smiles": "Cc1ccc(C2CC(c3ccc(NC(=O)Nc4ccccc4)cc3)=NN2c2ccc(S(C)(=O)=O)cc2)cc1", "note": "(stereo unspecified)", "growth": "-55.7% (active)"}, {"smiles": "O=C(CSc1nc2sc3c(c2c(=O)n1-c1ccc(Cl)cc1)CCCC3)N/N=C/C=C/c1ccccc1", "growth": "-19.3% (active)"}, {"smiles": "O=C(COc1ccc(/C=C2/C(=O)Nc3ccc(Cl)cc32)cc1)Nc1ccc(Br)cc1", "growth": "-51.3% (active)"}, {"smiles": "CC(C)(C)OC(=O)N1CCC2(CC1)Oc1ccccc1[C@H]1CC(c3ccc(Br)cc3)=NN12", "growth": "96.7%"}, {"smiles": "N#Cc1c(-c2ccc(F)cc2)nc(SCc2ccc(F)cc2)nc1N1CCNCC1", "growth": "-79.1% (active)"}, {"smiles": "Cc1ccc(/C=C/C(=O)c2ccc(S(=O)(=O)NCCNc3nc(N(C)C)nc(N4CCOCC4)n3)cc2)cc1", "growth": "37.3%"}, {"smiles": "ClC(Cn1ncc2c(Nc3cccc(Br)c3)nc(SCCN3CCOCC3)nc21)c1ccc(Br)cc1", "note": "(stereo unspecified)", "growth": "-43% (active)"}, {"smiles": "COc1ccc(N=Nc2c(N)nn3c(N)c(C#N)c(-c4ccccc4)nc23)cc1", "growth": "60.9%"}, {"smiles": "Cc1cccc(-c2ccccc2Oc2ccc3nnc(Cl)n3n2)c1", "growth": "107%"}, {"smiles": "CCN1CCN(Cc2ccc(C(=O)Nc3cccc(Nc4ccc5c(OC)cccc5n4)c3)cc2C(F)(F)F)CC1", "growth": "-67.6% (active)"}, {"smiles": "N#CCc1nnc(NC(=O)c2ccc(-n3c(=O)[nH]c4ccccc4c3=O)cc2)s1", "growth": "116%"}, {"smiles": "COc1cc(NC(=O)CSc2nnc(-c3ccc(-c4nc5ccc(Cl)cc5[nH]4)cc3)o2)cc(OC)c1OC", "growth": "51.3%"}, {"smiles": "c1n[nH]cc1-c1nc2ccc3cn[nH]c3c2c2c1CCCC2", "growth": "95.5%"}, {"smiles": "Cc1ccccc1NC(=O)c1cccc(NC(=O)CCl)c1", "growth": "35.6%"}, {"smiles": "COc1ccc(-c2cc(-c3cc(OC)c(OC)c(OC)c3)[nH]c(=O)c2C#N)cc1", "growth": "103%"}, {"smiles": "O=C(CSc1nc2c(c(=O)[nH]1)CCCC2)Nc1ccccc1C(=O)O", "growth": "105%"}, {"smiles": "N/C(=N\\c1nc2ccccc2s1)NC(=O)Nc1ccccc1[N+](=O)[O-]", "growth": "-31.5% (active)"}, {"smiles": "FC(F)(F)c1cc2c(Cl)ncnc2n1CCN1CCOCC1", "growth": "81.2%"}, {"smiles": "O=C(NNC(=O)c1ccc(OCc2nc3ccc(Cl)cc3[nH]2)cc1)Nc1ccc(Cl)c(Cl)c1", "growth": "67.2%"}, {"smiles": "Clc1ccc(-c2nc3c4c(-c5ccccc5)c(-c5ccccc5)n(Cc5ccccc5)c4ncn3n2)cc1", "growth": "-2% (active)"}, {"smiles": "COc1c(B(O)O)cc(F)cc1-c1nc2c(F)cc3[nH]ncc3c2c2c1CCCC2", "growth": "21.1%"}, {"smiles": "C/C(=N\\Nc1ccc(C(=O)O)cc1)c1cnn(-c2cc(=O)[nH]c3ccc(C)cc23)c1C", "growth": "100%"}, {"smiles": "O=C1Nc2cc(-c3ccc(NS(=O)(=O)c4ccc([N+](=O)[O-])cc4)cc3)ccc2/C1=C/c1ccc[nH]1", "growth": "-17.3% (active)"}, {"smiles": "COc1ccc(NC(=O)CSc2nnc(-c3ccc(-c4nc5ccc(Cl)cc5[nH]4)cc3)o2)cc1", "growth": "47.8%"}, {"smiles": "COc1ccc2[nH]c(O)c(N=Nc3nc(-c4ccc(C#N)cc4)cs3)c2c1", "growth": "79.1%"}, {"smiles": "COc1ccc(-c2nc3ccc(-c4nnc(SCC(=O)Nc5ccc(/C(C)=N\\O)cc5)o4)cc3[nH]2)cc1", "growth": "86.3%"}, {"smiles": "CCCCCCCCCCCCCCCCCC(=O)Nc1ccc(OC)cc1", "growth": "104%"}, {"smiles": "CCN1C(=O)N(CC)C2NNC(Sc3c(C(=O)O)c4ccccc4n(CCC(C)C)c3=O)=NC21", "note": "(stereo unspecified)", "growth": "-30% (active)"}, {"smiles": "COc1ccc(/C=C/c2nc3ccccc3n3c(-c4cccc([N+](=O)[O-])c4)nnc23)cc1", "growth": "-59.5% (active)"}, {"smiles": "COc1ccc(NC(=O)N/N=C/c2c[nH]c3ccccc23)cc1", "growth": "2.49% (active)"}, {"smiles": "CCC(=O)c1cc(C(=O)OC)c2ccc3c4ccccc4ccc3n12", "growth": "73.3%"}, {"smiles": "Cc1oc(-c2ccccc2)nc1CN[C@@H]1C[C@@H]2C[C@H]([C@H]1C)C2(C)C", "growth": "7.34% (active)"}]}]}
